About 83,000 compounds went through this panel and 20% of them were active in at least one assay; those are over-represented in the sample as a whole.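 The endpoint reported here, percent growth, reads 100 for growth as untreated, 0 for no net growth and -100 for all cells dead.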 Active and inactive are the calls of the source. Rule for the calls: active = growth percent below 10; inactive = the rest.

The test system of the first test is HCT-116 colon. As to the kind of experiment: NCI-60 one-dose screen, 48 h (100 = growth as untreated, 0 = no growth, -100 = all killed). Conditions: 10 µM.
Take `C/C(=C\c1cc(Cl)ccc1OCC(=O)O)[N+](=O)[O-]`: the growth is 109% (inactive).

With `Cc1cc(Cc2cc(C)c(N)cc2N)c(N)cc1N`, the growth was 94.8% (inactive).

On to `CC1Cc2ccccc2O1` (configuration not stated), for which the growth was 112% (inactive).

Consider `Cc1cc(C)cc(NCCC#N)c1`, for which the growth was 106% (inactive).

Take `OCC(O)C(O)C(O)C(O)/C=N/O` (configuration not stated): the growth is 91.3% (inactive).

For `O=c1cc(-c2ccccc2)[nH]c(=S)[nH]1`, the growth was 101% (inactive).

In the case of `Nc1nc(N)c(N=Nc2ccc(C(=O)O)cc2)c(N)n1`, the growth was 95.4% (inactive).

On to `c1ccc(CN2COc3c(ccc4c3OCN(Cc3ccccc3)C4)C2)cc1`, for which the growth was 22% (inactive).

Turning to `CCOC(=O)C1=C(Nc2ccc(Br)cc2)C(=O)N(CC)C1`, the growth is 95.9% (inactive).

With `CC(C)=CC(=O)OC(=O)C=C(C)C`, the growth is 109% (inactive).

Regarding `O=C(O)C(c1ccccc1)C(O)c1ccccc1` (configuration not stated), the growth was 105% (inactive).

As to `O=C(CN1CCNCC1)N1CCOCC1`, the growth is 103% (inactive).

As to `Nc1ccc(N)c([N+](=O)[O-])c1`, the growth is 99.6% (inactive).

For `CCOC(=O)c1coc(C(=O)OCC)c1C(=O)OCC`, the growth was 115% (inactive).

For `COC(=O)/C=C/C(=O)NC(N)=O`, the growth was 103% (inactive).

Turning to `O=[N+]([O-])c1ccc(N=Nc2ccccc2)cc1`, the growth is 97.1% (inactive).

A further test relates to HCC-2998 colon. The test is described as above. Conditions: 10 µM.
`COc1ccc(-c2cc3c(nn2)-c2ccccc2C3=O)cc1`: the growth is 34.5% (inactive).

In the case of `CCCCC(=O)c1ccc(OC)cc1`, the growth was 116% (inactive).

As for `N=c1c(C(=O)OCc2ccccc2)ncc(CCl)n1O`, the growth is 104% (inactive).

With `CCOC(=O)c1ccc(Nc2sc(C(=O)c3cccc([N+](=O)[O-])c3)c(N)c2C#N)cc1`, the growth was 45.8% (inactive).

For `COC(=O)c1ccccc1N(C)C`, the growth is 113% (inactive).

On to `CC1(C(=O)O)NC(C(=O)O)Cc2c1[nH]c1ccccc21` (configuration not stated), for which the growth is 104% (inactive).

As for `NCCC(=O)c1ccc(Cl)cc1`, the growth was 97.6% (inactive).

Turning to `CC(=O)/C(Cc1ccccc1)=N/O`, the growth was 111% (inactive).

As for `Cc1cccc(CO)c1`, the growth was 112% (inactive).

Turning to `CC1(C)/C(=C\CO)C2CCC1C2` (configuration not stated), the growth is 104% (inactive).

Take `CC1C(=O)c2ccccc2CC1C(=O)O` (configuration not stated): the growth was 89.7% (inactive).

For `CC12CC3CC1C(C(=O)O2)C3C(=O)O` (configuration not stated), the growth was 95.8% (inactive).

As to `CC(C)CCOC(=O)c1ccccc1`, the growth is 110% (inactive).

For `O=C1C[C@H](c2ccccc2)[C@H](c2ccccc2)C1`, the growth was 104% (inactive).

Take `O=c1cc(-c2ccccc2)oc2c1ccc1ccccc12`: the growth is 98.8% (inactive).

Regarding `O=C(CCl)N1CCN(C/C=C/c2ccccc2)CC1`, the growth was 125% (inactive).

Regarding `COC(=O)c1cccnc1`, the growth is 104% (inactive).

In the case of `CC(=O)NCc1cc(C)c(C)cc1C`, the growth is 115% (inactive).

In the case of `C#CCSc1nnnn1-c1ccc(Br)c(C)c1`, the growth was 121% (inactive).

For `C=CCNC(=O)c1ccc(OC)cc1`, the growth is 93.3% (inactive).

As for `O=C1Cc2ccccc2C(=O)O1`, the growth is 112% (inactive).

As to `Cc1ccccc1C1N=C2Oc3ccccc3C=C2C(=O)N1` (configuration not stated), the growth is 26.1% (inactive).

On to `C/C(=C\c1cc(Cl)ccc1OCC(=O)O)[N+](=O)[O-]`, for which the growth was 111% (inactive).

Regarding `Cc1cc(Cc2cc(C)c(N)cc2N)c(N)cc1N`, the growth was 108% (inactive).

Take `CC1Cc2ccccc2O1` (configuration not stated): the growth was 86.4% (inactive).

Take `Cc1cc(C)cc(NCCC#N)c1`: the growth was 109% (inactive).

In the case of `OCC(O)C(O)C(O)C(O)/C=N/O` (configuration not stated), the growth is 102% (inactive).

In the case of `O=c1cc(-c2ccccc2)[nH]c(=S)[nH]1`, the growth was 104% (inactive).

For `Nc1nc(N)c(N=Nc2ccc(C(=O)O)cc2)c(N)n1`, the growth was 100% (inactive).

On to `c1ccc(CN2COc3c(ccc4c3OCN(Cc3ccccc3)C4)C2)cc1`, for which the growth is -14.5% (active).

In the case of `CCOC(=O)C1=C(Nc2ccc(Br)cc2)C(=O)N(CC)C1`, the growth is 101% (inactive).

Turning to `CC(C)=CC(=O)OC(=O)C=C(C)C`, the growth is 117% (inactive).

`O=C(O)C(c1ccccc1)C(O)c1ccccc1` (configuration not stated): the growth is 97.9% (inactive).

For the molecule `O=C(CN1CCNCC1)N1CCOCC1`, the growth is 108% (inactive).

Take `Nc1ccc(N)c([N+](=O)[O-])c1`: the growth is 106% (inactive).

Take `CCOC(=O)c1coc(C(=O)OCC)c1C(=O)OCC`: the growth was 108% (inactive).

In the case of `COC(=O)/C=C/C(=O)NC(N)=O`, the growth was 122% (inactive).

For the molecule `O=[N+]([O-])c1ccc(N=Nc2ccccc2)cc1`, the growth is 104% (inactive).

The next test concerns KM12 colon. The description is as above. To be noted: 10 µM.
On to `COc1ccc(-c2cc3c(nn2)-c2ccccc2C3=O)cc1`, for which the growth was 37.1% (inactive).

Take `CCCCC(=O)c1ccc(OC)cc1`: the growth is 104% (inactive).

As to `N=c1c(C(=O)OCc2ccccc2)ncc(CCl)n1O`, the growth was 102% (inactive).

Consider `CCOC(=O)c1ccc(Nc2sc(C(=O)c3cccc([N+](=O)[O-])c3)c(N)c2C#N)cc1`, for which the growth is 17.5% (inactive).

On to `COC(=O)c1ccccc1N(C)C`, for which the growth is 107% (inactive).

`CC1(C(=O)O)NC(C(=O)O)Cc2c1[nH]c1ccccc21` (configuration not stated): the growth is 103% (inactive).

On to `NCCC(=O)c1ccc(Cl)cc1`, for which the growth was 98.1% (inactive).

For the molecule `CC(=O)/C(Cc1ccccc1)=N/O`, the growth was 105% (inactive).

Consider `Cc1cccc(CO)c1`, for which the growth was 97% (inactive).

Regarding `CC1(C)/C(=C\CO)C2CCC1C2` (configuration not stated), the growth was 114% (inactive).

With `CC1C(=O)c2ccccc2CC1C(=O)O` (configuration not stated), the growth is 123% (inactive).

Consider `CC12CC3CC1C(C(=O)O2)C3C(=O)O` (configuration not stated), for which the growth was 101% (inactive).

With `CC(C)CCOC(=O)c1ccccc1`, the growth was 106% (inactive).

As to `O=C1C[C@H](c2ccccc2)[C@H](c2ccccc2)C1`, the growth is 115% (inactive).

For `O=c1cc(-c2ccccc2)oc2c1ccc1ccccc12`, the growth was 98.8% (inactive).

Regarding `O=C(CCl)N1CCN(C/C=C/c2ccccc2)CC1`, the growth is 112% (inactive).

On to `COC(=O)c1cccnc1`, for which the growth was 112% (inactive).

Regarding `CC(=O)NCc1cc(C)c(C)cc1C`, the growth is 95.7% (inactive).

For the molecule `C#CCSc1nnnn1-c1ccc(Br)c(C)c1`, the growth is 102% (inactive).

`C=CCNC(=O)c1ccc(OC)cc1`: the growth was 122% (inactive).

As for `O=C1Cc2ccccc2C(=O)O1`, the growth was 115% (inactive).

As for `Cc1ccccc1C1N=C2Oc3ccccc3C=C2C(=O)N1` (configuration not stated), the growth was 64.8% (inactive).

Take `C/C(=C\c1cc(Cl)ccc1OCC(=O)O)[N+](=O)[O-]`: the growth is 105% (inactive).

Consider `Cc1cc(Cc2cc(C)c(N)cc2N)c(N)cc1N`, for which the growth is 99.5% (inactive).

On to `CC1Cc2ccccc2O1` (configuration not stated), for which the growth was 107% (inactive).

Consider `Cc1cc(C)cc(NCCC#N)c1`, for which the growth was 107% (inactive).

In the case of `OCC(O)C(O)C(O)C(O)/C=N/O` (configuration not stated), the growth is 101% (inactive).

Consider `O=c1cc(-c2ccccc2)[nH]c(=S)[nH]1`, for which the growth was 96.7% (inactive).

Regarding `Nc1nc(N)c(N=Nc2ccc(C(=O)O)cc2)c(N)n1`, the growth is 115% (inactive).

As for `c1ccc(CN2COc3c(ccc4c3OCN(Cc3ccccc3)C4)C2)cc1`, the growth is 25.3% (inactive).

On to `CCOC(=O)C1=C(Nc2ccc(Br)cc2)C(=O)N(CC)C1`, for which the growth is 101% (inactive).

Turning to `CC(C)=CC(=O)OC(=O)C=C(C)C`, the growth is 102% (inactive).

On to `O=C(O)C(c1ccccc1)C(O)c1ccccc1` (configuration not stated), for which the growth is 108% (inactive).

In the case of `O=C(CN1CCNCC1)N1CCOCC1`, the growth was 108% (inactive).

As to `Nc1ccc(N)c([N+](=O)[O-])c1`, the growth was 104% (inactive).

On to `CCOC(=O)c1coc(C(=O)OCC)c1C(=O)OCC`, for which the growth is 106% (inactive).

For `COC(=O)/C=C/C(=O)NC(N)=O`, the growth was 102% (inactive).

With `O=[N+]([O-])c1ccc(N=Nc2ccccc2)cc1`, the growth is 96.2% (inactive).

These data come from PubChem BioAssay (NCI).
